About 3,000 (1%) of roughly 290,000 compounds were called active. The entries come from a sample that favours actives as a whole. Unmarked numbers belong to inactive results. Rule as the data show it: active = inhibition mostly above about 36% (no sharp cut-off); inactive = mostly below about 34%.
Test: NOD1 signaling inhibitors, primary screen, cell-based, luminescence, uHTS (AID 1578);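 also: HEK-293T reporter cells stimulated with the NOD1 agonist gamma-tri-DAP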
Details: NOD1-driven NF-kB luciferase reporter cells, at 4 µM, hits give high values

Question: Which inhibition does the source give for `C/C(=N\NC(=O)c1nnn(-c2nonc2N)c1CN(C)c1ccccc1)c1cccs1` here?
Answer: -19.9%

Question: With `O=[N+]([O-])c1ccc(S(=O)(=O)N/N=C/c2ccco2)cc1` as the compound, how does the inhibition read?
Answer: -34.8%

Question: Which inhibition does the source give for `O=C(Cc1cccc2ccccc12)N/N=C/c1ccc(Sc2cccc3cccnc23)o1` here?
Answer: 61.9%

Question: With `O=[N+]([O-])c1ccc(Cl)c(/C=N/n2c(COc3ccccc3)n[nH]c2=S)c1` as the compound, how does the inhibition read?
Answer: -22%

Question: For `COc1ccc(C2NC(=O)CCC2[N+](=O)[O-])cc1` (stereo not drawn), which inhibition is on record?
Answer: -17.7%

Question: For `O=C(O)c1cccc(NC(=S)N/N=C/c2cccnc2)c1`, which inhibition is on record?
Answer: -15.4%

Question: Which inhibition does the source give for `CCC(=O)Nc1cccc(-c2cnc3ccccc3n2)c1` here?
Answer: -54.6%

Question: Which inhibition does the source give for `COc1ccc(-c2nc(C#N)c(N3CCN(c4cccc(Cl)c4)CC3)o2)cc1OC` here?
Answer: 5.2%

Question: Which inhibition does the source give for `CC(C)(C)n1nc(-c2ccc(Cl)cc2)c2c(N)ncnc21` here?
Answer: 54.6%

Question: Which inhibition does the source give for `COc1ccccc1Oc1ccnc2cc(Cl)ccc12` here?
Answer: 27.5%

Question: With `CC1=CN2C(=N)/C(=C/c3ccc([N+](=O)[O-])o3)C(=O)N=C2S1` as the compound, how does the inhibition read?
Answer: 78.2% (active)

Question: With `COc1ccc(-c2nnc(SC(=O)N3c4ccccc4Sc4ccccc43)o2)cc1` as the compound, how does the inhibition read?
Answer: 65.2% (active)

Question: With `Cn1c(N2CCCC2)nc2c1c(=O)n(Cc1ccc(Cl)cc1)c(=O)n2C` as the compound, how does the inhibition read?
Answer: -9.4%

Question: Which inhibition does the source give for `CNC(=S)N/N=C1\C(=O)c2cccc3cccc1c23` here?
Answer: 98.1% (active)

Question: Which inhibition does the source give for `CCOC(=O)c1c(C)sc2c1N(C(C)=O)c1cc(Cl)ccc1S2` here?
Answer: 25.7%

Question: Which inhibition does the source give for `O=C(CCc1nc(-c2ccc(Cl)cc2)no1)NC1CCCCC1` here?
Answer: -5.8%

Question: With `CC(C)C(NC(=O)C(C)N1C(=O)c2ccccc2C1=O)c1ccccc1` (stereo not drawn) as the compound, how does the inhibition read?
Answer: -7.4%

Question: For `Oc1ccccc1/C=N/Nc1cccc2cccnc12`, which inhibition is on record?
Answer: -47.2%

Question: Which inhibition does the source give for `Cc1sc(NC(=O)Nc2ccccc2)c(C(N)=O)c1C` here?
Answer: -40.3%

Question: For `O=C(Cc1ccccc1)NCC(=O)N1CCN(c2ccccc2)CC1`, which inhibition is on record?
Answer: -14.1%

Question: Which inhibition does the source give for `Cc1[nH]oc(=O)c1N=Nc1c(Cl)cccc1Cl` here?
Answer: -17%

Question: For `CC1CCN(C(=O)c2cc3ccccc3c(=O)o2)CC1`, which inhibition is on record?
Answer: -21.4%

Question: With `CCOc1ccc2nc(SCC(=O)Nc3ccc4c(c3)OCO4)sc2c1` as the compound, how does the inhibition read?
Answer: 67.3% (active)

Question: For `N#C/C(=C\c1ccc([N+](=O)[O-])cc1)c1ccccn1`, which inhibition is on record?
Answer: -27.2%

Question: For `O=C(Oc1ccccc1C(=O)Nc1ccccc1)c1ccc(Br)c([N+](=O)[O-])c1`, which inhibition is on record?
Answer: -30.7%

Question: For `Cn1c(=O)c2[nH]c(COc3ccc(C(C)(C)C)cc3)nc2n(C)c1=O`, which inhibition is on record?
Answer: 34.1% (active)

Question: For `CCc1cccc2c(C(=O)COC(=O)c3ccc(O)cc3)c[nH]c12`, which inhibition is on record?
Answer: -17.9%

Question: For `N#C/C(=C(/O)COC(=O)c1ccc(Cl)c(S(=O)(=O)N2CCOCC2)c1)c1nc2ccccc2[nH]1`, which inhibition is on record?
Answer: 17.7%

Question: For `COc1cc(/C=N/c2oc(-c3ccccc3)cc2C#N)ccc1O`, which inhibition is on record?
Answer: -15.3%

Question: Which inhibition does the source give for `COCCCNC(=O)CNC(=O)c1cn(-c2ccccc2OC)c(=O)c2ccccc12` here?
Answer: -30.6%

Question: Which inhibition does the source give for `Cc1ccccc1OCCCC(=O)Nc1nncs1` here?
Answer: 51.4% (active)

Question: For `CO/N=C(/CS(=O)c1ccc(Br)cc1)c1ccc(OC)cc1` (stereo not drawn), which inhibition is on record?
Answer: -16%

Question: With `O=C(O)c1cc(N/N=C/c2ccc3c(c2)OCO3)ccc1Cl` as the compound, how does the inhibition read?
Answer: -59.6%

Question: Which inhibition does the source give for `CC(=O)c1cc2c(cc1NC(=O)CCn1cccc1)OCO2` here?
Answer: 5%

Question: Which inhibition does the source give for `CS(=O)(=O)Nc1ccc(C(=O)NCCC2=CCCCC2)cc1` here?
Answer: -9.5%

Question: With `O=C(O)c1ccc(-c2cccc([N+](=O)[O-])c2)o1` as the compound, how does the inhibition read?
Answer: 9.4%

Question: For `COC(=O)c1sc(SC)c(S(=O)(=O)C(C)C)c1N/N=C(\C#N)S(=O)(=O)c1ccccn1`, which inhibition is on record?
Answer: -7.4%

Question: Which inhibition does the source give for `FC(F)(F)c1ccccc1NC(=S)NN1CCOCC1` here?
Answer: -11.5%

Question: With `OC(CC#CCN1CCCCC1)(c1ccccc1)c1ccccc1` as the compound, how does the inhibition read?
Answer: -4.1%

Question: Which inhibition does the source give for `COc1ccc(Nc2nc(C)nc3c2nnn3Cc2ccccc2)cc1OC` here?
Answer: 0%

Question: For `O=C(COC(=O)CNS(=O)(=O)c1ccccc1)Nc1ccc(Cl)cn1`, which inhibition is on record?
Answer: -21%

Question: Which inhibition does the source give for `C[n+]1ccccc1/C=C1\Sc2ccccc2N1CCO` here?
Answer: -20.4%

Question: Which inhibition does the source give for `O=C(CN1C(=O)/C(=C/c2ccccc2F)Sc2ccccc21)NCC1CCCO1` (stereo not drawn) here?
Answer: 9.1%

Question: Which inhibition does the source give for `Clc1ccccc1-c1nn2c(-c3ccncc3)nnc2s1` here?
Answer: 64.5%

Question: For `Cc1ccc(NC(=O)c2cc(-n3cnnc3)ccc2Cl)c(C)c1`, which inhibition is on record?
Answer: 63.4% (active)

Question: For `Cn1ncc(Cl)c1C(=O)N/N=C/c1cccc(OC2CSC2)c1`, which inhibition is on record?
Answer: -1.4%

Question: Which inhibition does the source give for `CN(C(=O)COC(=O)/C=C/c1ccc(C(F)(F)F)cc1)C1CCS(=O)(=O)C1` (stereo not drawn) here?
Answer: -16.9%

Question: With `CCOC(=O)c1ccc(NC(=S)NCCc2ccccc2)cc1` as the compound, how does the inhibition read?
Answer: 0.7%

Question: With `COc1ccc2[nH]c(=O)c(CN(CC3CCCO3)C(=S)Nc3ccc(C)cc3)cc2c1` (stereo not drawn) as the compound, how does the inhibition read?
Answer: -18.3%

Question: With `CCCn1c(=O)c(C(=O)NNC(=O)c2ccc(Cl)cc2Cl)c(O)c2ccccc21` as the compound, how does the inhibition read?
Answer: -6.2%

Question: Which inhibition does the source give for `COc1ccc(CNC(=O)c2ccc3ccccc3n2)cc1` here?
Answer: -33.9%

Question: For `CN(C)c1ccc(/C=C2\C(=N)N3N=C(CC(=O)N4CCCC4)SC3=NC2=O)cc1Br`, which inhibition is on record?
Answer: -16.4%

Question: For `CCn1c2ccccc2c2cc(/C=N/NC(=O)c3cc(O)cc(O)c3)ccc21`, which inhibition is on record?
Answer: 58.8% (active)

Question: For `Cc1ccc(NC(=S)NCC(O)c2ccccc2)c(C)c1` (stereo not drawn), which inhibition is on record?
Answer: -31%

Question: For `O=C(Cc1ccc(Cl)cc1Cl)Nc1cccc(S(=O)(=O)Nc2ccccc2F)c1`, which inhibition is on record?
Answer: -7.5%

Question: With `N#C/C(=C\c1ccc([N+](=O)[O-])o1)c1nc2ccccc2[nH]1` as the compound, how does the inhibition read?
Answer: 96.8% (active)

Question: Which inhibition does the source give for `CCOC(=O)c1cccc(NC(=O)c2ccc3c(c2)OCO3)c1` here?
Answer: -56.6%

Question: Which inhibition does the source give for `COc1cccc(/C=C/c2ccc3cccc(O)c3n2)c1` here?
Answer: 7.9%

Question: With `O=C(Nc1ccccc1)c1cn2ccccc2n1` as the compound, how does the inhibition read?
Answer: 1.1%

Question: For `CC1C=CCC2C(=O)N(c3cccc(C(=O)Nc4ccc(Br)cc4)c3)C(=O)C12` (stereo not drawn), which inhibition is on record?
Answer: -16.6%

Question: For `N#Cc1c(NC(=O)c2ccccc2Cl)n(Cc2ccccc2)c2nc3ccccc3nc12`, which inhibition is on record?
Answer: 83.5% (active)

Question: Which inhibition does the source give for `COCCN(C(=O)C(=O)NC1CCCC1)C(C(=O)NC1CCCC1)c1ccccc1F` (stereo not drawn) here?
Answer: -25.2%

Question: For `CCNC(=O)C1CCCc2c1[nH]c1ccc(Cl)cc21` (stereo not drawn), which inhibition is on record?
Answer: -25.3%
